The other results are listed elsewhere or left out. Results filed as inconclusive are left out. Active and inactive are the calls of the source.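 How the source made its calls: active means fitted half-maximal concentration for signal loss at or below twice the highest dose tested, in every separate run (actives reach about 64 µM in these data); inconclusive means runs disagree, or flat partial signal loss, or poor fit; inactive means the rest.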
Test: DNA binders displacing acridine orange – biochemical, fluorescence polarization, cherry-pick, artefact control for RAD52 inhibitor project, dose response (AID 652128)
Conditions: Salmon sperm DNA/acridine orange FP displacement, DNA binding
For C=Cn1cc[n+](CC(=O)c2ccc(OC)c(OC)c2)c1, the outcome was “inactive”. For CN1CCC(CN)(N2CCN(c3ccccc3)CC2)CC1, the outcome was “inactive”. For CCN(CC)CCOc1ccc2c(c1)C(=NNC(=O)c1ccccn1)c1cc(OCCN(CC)CC)ccc1-2, the AC50 was 4.27 µM (active). With CCOCCCNC(=S)Nc1ccc2nc(N3CCN(CC)CC3)cc(C)c2c1 the outcome was “inactive”. In the case of CC(C)[C@@H](C)/C=C/[C@@H](C)[C@H]1CC[C@@H]2[C@]1(C)CCC1[C@]23C=C[C@]2(C[C@@H](O)CC[C@]12C)N(c1ccc([N+](=O)[O-])cn1)O3 (some centres not stated), the outcome is reported as “inactive”. With Oc1ccc(N=Cc2sc3ccccc3c2Cl)cc1 the outcome was “inactive”. In the case of CC(=O)Nc1cc(-c2ccc(N3CCN(C)CC3)cc2)cn2c(-c3cccc(C(=O)N(C)C)c3)cnc12, the outcome is reported as “inactive”. For CN(C)CCNC(=O)c1cccc(-c2cnc3c(NC=O)cc(-c4cccc(C(F)(F)F)c4)cn23)c1, the outcome was “inactive”. With Cc1ccc2c(c1)C1CN(C)CCC1N2S(=O)(=O)c1ccc(Oc2ccc([N+](=O)[O-])cc2)cc1 (configuration not stated) the outcome was “inactive”. For CC(=O)Nc1ccc(Nc2c3ccccc3nc3ccccc23)cc1, the AC50 was 7.66 µM (active). With CN(C)CCNC(=O)c1ccc(-c2cn3c(-c4ccc(Oc5ccccc5)cc4)cnc3cn2)cc1 the outcome was “inactive”. With CCN(CC)CCNC(=O)c1ccc(NC(=O)c2cc(-c3ccncc3)nc3ccccc23)cc1 the outcome was “inactive”. For CN1CCN(CCCNC(=O)c2ccc(/C=C3\Oc4ccccc4N(Cc4ccc(Cl)cc4)C3=O)cc2)CC1, the outcome was “inactive”. With CCN1CCCC1CNC(=O)c1ccc2c(c1)NC(=O)/C(=C\c1ccccc1F)S2 (configuration not stated) the outcome was “inactive”. In the case of NCCCCCC(=O)N/N=C/c1ccc2nccnc2c1, the outcome is reported as “inactive”. In the case of CCn1cc(CN2CCC(C(=O)Nc3cccc(-c4cccc(Cl)c4)c3)CC2)cn1, the outcome is reported as “inactive”. In the case of COc1cccc(CNc2nc(NCc3cccs3)nc3ccsc23)c1, the outcome is reported as “inactive”. With Nc1ncc(CN2CCCC(C(=O)Nc3ccc(-c4ccco4)cc3)C2)cn1 (configuration not stated) the outcome was “inactive”. With COC1=C(N2CCOCC2)C(=O)c2ccccc2C1=O the outcome was “inactive”. In the case of Cc1c(CCOC(=O)CC23CC4CC(CC(C)(C4)C2)C3)sc[n+]1Cc1ccc([N+](=O)[O-])cc1, the outcome is reported as “inactive”. With Cc1cccc(-c2nc3ccc(C(=O)NCCN4CCN(C)CC4)cc3nc2-c2cccc(C)c2)c1 the outcome was “inactive”. For COc1ccc(NC(=O)C2C3CCC(O3)C2C(=O)O)cc1OC (configuration not stated), the outcome was “inactive”. With CC(C)C(=O)N1CC(=O)Nc2ccc(F)cc2C1c1ccc(F)cc1 (configuration not stated) the outcome was “inactive”. For COc1cccc2sc(N(CCCN(C)C)C(=O)C(c3ccccc3)c3ccccc3)nc12, the outcome was “inactive”. For NCCCNC(=S)NCCCN(Cc1ccc(Cl)cc1)c1ccc(Br)cn1, the outcome was “inactive”. With Cc1cccc(NC(=S)NC23CN4CN(CN(C4)C2)C3)c1 the outcome was “inactive”. In the case of Cc1cc(C)c2nc3nc(C)cc(C)c3c(N)c2c1, the AC50 is reported as 30 µM (active).

Reference: PubChem BioAssay AID652128 (Broad Institute, 2013)
